aSyn 5UTR act: Activators via SNCA 5'UTR binding, MLPCN; alpha-synuclein 5'UTR reporter, activators screen; activity score, % (tested at 7.5 µM), hits read low; 7.1% of 300,000 active; in the data active = activity score below about -60%
A number is an active result; - = inactive. Only a sample is shown.

SMILES	aSyn 5UTR act
CCOc1ccc(N/C=C/C(=O)c2ccc(OC)cc2)c([N+](=O)[O-])c1	-118
CC(C)CC(=O)N/C(N)=N/c1nc2ccccc2o1	-159.6
COc1cccc(/C=N/Nc2ncccc2[N+](=O)[O-])c1OC	-
O=C(/C=C/c1ccccc1[N+](=O)[O-])NCCN1C(=O)S/C(=C\c2ccc(F)cc2)C1=O	-113
O=C(Nc1ccc(F)cc1)c1ccc2c(=O)n3c(nc2c1)CCCCC3	-104
NC(=O)c1ccsc1NC(=O)c1ccc(S(=O)(=O)N2CCCCC2)cc1	-96
COc1ccc(Cl)cc1NC(=O)c1cc(-c2ccccc2O)n[nH]1	-118
S=C1NC2=C(CCCC2=C2SCCS2)C(c2ccccc2)N1 (stereo not drawn)	-324
CCN(CC)c1ccc(NC(=O)c2cc(Cl)ccc2OC)cc1	-63
CN(C)C(=O)c1ccc2c(c1[N+](=O)[O-])C(=O)c1ccccc1C2=O	-116.4
N/C(=C\C(=O)c1cc(Cl)ccc1O)C(Cl)(Cl)Cl	-80
CCOC(=O)Nc1ccc2c(COC(=O)c3ccccc3O)cc(=O)oc2c1	-83
COc1ccccc1OCC(=O)N/N=C/c1c(O)ccc2ccccc12	-
CCOC(=O)N1CC=C2C(C#N)=C(N)C(C#N)(C#N)[C@H](c3ccccc3OCC)[C@H]2C1	-90
COC(=O)C(Cc1ccc(OC(=O)c2ccccc2Cl)cc1)N1Cc2ccccc2C1=O (stereo not drawn)	-88
CSc1nc(-c2ccc(Cl)cc2)nn1C(=O)c1ccccc1	-134
COc1ccc(Nc2oc(-c3ccc(F)cc3)nc2C#N)cc1	-233
CCC1CSC(Nc2ccc(C(=O)/C=C/c3ccc(Oc4ccccc4)cc3)cc2)=N1 (stereo not drawn)	-88
COc1cc(/C=C2/C(=N)N3N=C(CC(=O)N4CCOCC4)SC3=NC2=O)ccc1OCc1ccc(F)cc1	-101.7
CCOCCCNC(=O)c1ccc2c(c1)N=C(CC)c1cc(Br)ccc1S2	-
COc1ccc2[nH]c(C(=O)Nc3ccc(C)c(F)c3)cc2c1	-115
NNc1nc(Nc2ccccc2)nc(Nc2ccccc2)n1	-117
COc1cc(CNc2ccc3[nH]c(=O)[nH]c3c2)ccc1OCc1ccc(C)cc1	-118.3
CCc1ccc2[nH]c3nc(C)cc(C)c3c(=O)c2c1	-232
CCC(=O)N1N=C(c2c(-c3ccccc3)c3cc(Cl)ccc3[nH]c2=O)CC1c1ccco1 (stereo not drawn)	-
SMILES	aSyn 5UTR act
O=C1N=c2ccccc2=C1c1sc(Nc2cccc(O)c2)nc1O	-90.5
Cc1cc(C)c2nc(N3CCCC(C(=O)NC4CCCC4)C3)sc2c1 (stereo not drawn)	-90.3
CCOc1ccc2nc(N3CCCC(C(=O)N4CCN(CC)CC4)C3)sc2c1 (stereo not drawn)	-96.3
COc1cc(Cl)c(C)cc1NC(=O)c1cccc(OC)c1OC	-137
COC(=O)c1ccc(-c2ccc(Cl)cc2)nc1C	-125.5
O=C(CSc1ccccc1)NCc1ccccc1	-69
COc1cc(OC)c(NC2=CC(=O)C(=O)c3ccccc32)cc1Cl	-
Oc1ccc(/C(Cc2ccc3ccccc3n2)=N\Nc2ccccc2)c(O)c1	-90
CCC(=O)NNc1nc2c(C)cc(C)cc2s1	-63
O=[N+]([O-])c1ccc(COc2ccccc2/C=N/O)cc1	-132.3
O=C(Nc1ccc(Nc2ccccc2)cc1)c1ccc(Br)o1	-127.9
COc1cccc(C2=CC(c3ccc(N(C)C)cc3)n3ncnc3N2)c1 (stereo not drawn)	-72
COc1ccc(NC2=C3CC(C)CC=C3N(c3ccc(OC)cc3)C2=O)cc1 (stereo not drawn)	-84.1
CCN(CC)c1ccc(-c2nc3cnccc3n2C)cc1	-111
Nc1nccc(/C=C/c2c(F)cccc2Cl)n1	-102.8
c1ccc(-n2nnc3c(N4CCOCC4)ncnc32)cc1	-
NCCOc1ccc(C2CCCCC2)cc1	-
CCOC(=O)N1CCN(C(=O)CSCc2ccccc2)CC1	-83
CCOC(=O)C1=C(C)C/C(=N\NC(=O)c2ccccc2O)CC1	-79
CC(C)c1ccc2nc3sc(C(=O)N4CCc5ccccc5C4)c(N)c3cc2c1	-61.5
Cc1ccc(N/N=C/c2ccncc2)cc1	-120
COc1ccc(N2C(=O)C(=O)/C(=C(/O)c3ccc(C)cc3)C2c2cccnc2)cc1 (stereo not drawn)	-62
O=C(Nc1ccc(N2CCOCC2)cc1)c1cc2c(s1)CCCC2	-68.9
O=C(Nc1nnc(-c2ccccc2Cl)s1)c1ccccc1F	-172.7
CCCc1cc(C(=O)Nc2ccccc2C(=O)OC)no1	-71
SMILES	aSyn 5UTR act
N#CC1=C2C=Cc3ccccc3N2CCCC1=O	-74.3
Cc1ccc(C(=O)Nc2ccccc2OC(F)F)cc1	-62.5
CN(C)C=Nc1ccc2nc3c(cc2c1)[nH]c1ccccc13	-233
Cc1ccc(C(=O)Nc2cnc3ccccn3c2=O)cc1	-120
CCOc1ccc(/C=C/C(=O)c2ccccc2)cc1	-178.8
Cc1ccc(OCc2cc(C(=O)N3CCCC3)no2)cn1	-70
COc1ccc(/C=N/NC(=O)c2sccc2C)c2ccccc12	-110.2
O=C(CCl)Nc1ccc(N=Nc2ccccc2)cc1	-63.1
Cc1nc(/N=C(\N)Nc2ccccc2)nc2ccccc12	-132.7
O=c1c2ccccc2nnn1CSc1ccccc1F	-98.4
Cc1cc(C)n2nc(-c3ccc(Br)cc3)cc2n1	-122
CN(C)CCn1cnc2c(c1=N)C(c1ccccc1)c1ccc3ccccc3c1O2 (stereo not drawn)	-
Cc1cccc(NC(=S)NNC(=O)c2csc(C)c2)c1	-77
